16 compounds from ChEMBL document CHEMBL1961873, “Compounds: GSK PKIS; Assays: Nanosyn kinase panel” (2012) can be followed below.

Experiment [1] relates to Tyrosine-protein kinase ABL1 (Homo sapiens), P00519 [T315I]. The settings on record: at 1 µM.
For experiment [2], the system named is Tyrosine-protein kinase ABL1 (Homo sapiens), P00519 [Y253F]. The note with it: at 0.1 µM.
Experiment [3] has the same test system. The note with it: at 1 µM.
Experiment [4] addresses Tyrosine-protein kinase ABL1 (Homo sapiens) (UniProt P00519). The note with it: at 0.1 µM.
Experiment [5] shares this target. The note with it: at 1 µM.
Experiment [6] addresses ALK tyrosine kinase receptor (Homo sapiens) (UniProt Q9UM73). The note with it: at 0.1 µM.
Experiment [7] has the same target. The settings on record: at 1 µM.
In experiment [8] the target is Tyrosine-protein kinase ABL2 (Homo sapiens) (UniProt P42684). The note with it: at 0.1 µM.
Chain of Tyrosine-protein kinase ABL2 (Homo sapiens) (P42684 whole entry): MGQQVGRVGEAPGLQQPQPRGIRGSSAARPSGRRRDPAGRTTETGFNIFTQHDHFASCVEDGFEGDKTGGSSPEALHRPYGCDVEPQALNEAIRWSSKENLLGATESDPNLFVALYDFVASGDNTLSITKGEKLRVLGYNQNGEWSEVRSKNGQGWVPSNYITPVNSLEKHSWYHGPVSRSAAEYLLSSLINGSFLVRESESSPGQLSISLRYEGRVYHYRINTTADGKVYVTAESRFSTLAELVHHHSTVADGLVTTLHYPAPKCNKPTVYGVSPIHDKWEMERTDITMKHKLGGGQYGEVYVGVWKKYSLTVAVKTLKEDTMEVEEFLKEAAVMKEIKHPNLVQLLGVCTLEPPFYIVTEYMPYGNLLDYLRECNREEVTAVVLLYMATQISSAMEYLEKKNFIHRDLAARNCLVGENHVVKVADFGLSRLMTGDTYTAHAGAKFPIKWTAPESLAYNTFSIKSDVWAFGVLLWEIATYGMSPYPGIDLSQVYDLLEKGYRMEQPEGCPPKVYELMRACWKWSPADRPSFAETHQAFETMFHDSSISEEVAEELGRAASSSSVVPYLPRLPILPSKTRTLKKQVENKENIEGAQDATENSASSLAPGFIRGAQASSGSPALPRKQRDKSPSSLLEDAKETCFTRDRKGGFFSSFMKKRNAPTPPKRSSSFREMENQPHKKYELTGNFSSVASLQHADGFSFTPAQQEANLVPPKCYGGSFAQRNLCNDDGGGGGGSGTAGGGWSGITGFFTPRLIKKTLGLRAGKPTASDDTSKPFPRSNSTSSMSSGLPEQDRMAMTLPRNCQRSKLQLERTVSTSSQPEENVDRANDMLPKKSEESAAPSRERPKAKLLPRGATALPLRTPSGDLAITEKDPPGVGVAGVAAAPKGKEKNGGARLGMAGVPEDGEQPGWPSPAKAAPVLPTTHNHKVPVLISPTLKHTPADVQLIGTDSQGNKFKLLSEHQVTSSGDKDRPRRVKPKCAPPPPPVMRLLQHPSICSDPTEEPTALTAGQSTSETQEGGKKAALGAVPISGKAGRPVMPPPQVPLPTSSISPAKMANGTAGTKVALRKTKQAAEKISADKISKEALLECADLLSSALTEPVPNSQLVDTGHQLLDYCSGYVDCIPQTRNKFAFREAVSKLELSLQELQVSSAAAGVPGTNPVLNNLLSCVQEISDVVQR
The target is the same in experiment [9]. The settings on record: at 1 µM.
Experiment [10] addresses Tyrosine-protein kinase receptor UFO (Homo sapiens) (UniProt P30530). The settings on record: at 0.1 µM.

Chain of ALK tyrosine kinase receptor (Homo sapiens) (Q9UM73 19-1620 limits assumed): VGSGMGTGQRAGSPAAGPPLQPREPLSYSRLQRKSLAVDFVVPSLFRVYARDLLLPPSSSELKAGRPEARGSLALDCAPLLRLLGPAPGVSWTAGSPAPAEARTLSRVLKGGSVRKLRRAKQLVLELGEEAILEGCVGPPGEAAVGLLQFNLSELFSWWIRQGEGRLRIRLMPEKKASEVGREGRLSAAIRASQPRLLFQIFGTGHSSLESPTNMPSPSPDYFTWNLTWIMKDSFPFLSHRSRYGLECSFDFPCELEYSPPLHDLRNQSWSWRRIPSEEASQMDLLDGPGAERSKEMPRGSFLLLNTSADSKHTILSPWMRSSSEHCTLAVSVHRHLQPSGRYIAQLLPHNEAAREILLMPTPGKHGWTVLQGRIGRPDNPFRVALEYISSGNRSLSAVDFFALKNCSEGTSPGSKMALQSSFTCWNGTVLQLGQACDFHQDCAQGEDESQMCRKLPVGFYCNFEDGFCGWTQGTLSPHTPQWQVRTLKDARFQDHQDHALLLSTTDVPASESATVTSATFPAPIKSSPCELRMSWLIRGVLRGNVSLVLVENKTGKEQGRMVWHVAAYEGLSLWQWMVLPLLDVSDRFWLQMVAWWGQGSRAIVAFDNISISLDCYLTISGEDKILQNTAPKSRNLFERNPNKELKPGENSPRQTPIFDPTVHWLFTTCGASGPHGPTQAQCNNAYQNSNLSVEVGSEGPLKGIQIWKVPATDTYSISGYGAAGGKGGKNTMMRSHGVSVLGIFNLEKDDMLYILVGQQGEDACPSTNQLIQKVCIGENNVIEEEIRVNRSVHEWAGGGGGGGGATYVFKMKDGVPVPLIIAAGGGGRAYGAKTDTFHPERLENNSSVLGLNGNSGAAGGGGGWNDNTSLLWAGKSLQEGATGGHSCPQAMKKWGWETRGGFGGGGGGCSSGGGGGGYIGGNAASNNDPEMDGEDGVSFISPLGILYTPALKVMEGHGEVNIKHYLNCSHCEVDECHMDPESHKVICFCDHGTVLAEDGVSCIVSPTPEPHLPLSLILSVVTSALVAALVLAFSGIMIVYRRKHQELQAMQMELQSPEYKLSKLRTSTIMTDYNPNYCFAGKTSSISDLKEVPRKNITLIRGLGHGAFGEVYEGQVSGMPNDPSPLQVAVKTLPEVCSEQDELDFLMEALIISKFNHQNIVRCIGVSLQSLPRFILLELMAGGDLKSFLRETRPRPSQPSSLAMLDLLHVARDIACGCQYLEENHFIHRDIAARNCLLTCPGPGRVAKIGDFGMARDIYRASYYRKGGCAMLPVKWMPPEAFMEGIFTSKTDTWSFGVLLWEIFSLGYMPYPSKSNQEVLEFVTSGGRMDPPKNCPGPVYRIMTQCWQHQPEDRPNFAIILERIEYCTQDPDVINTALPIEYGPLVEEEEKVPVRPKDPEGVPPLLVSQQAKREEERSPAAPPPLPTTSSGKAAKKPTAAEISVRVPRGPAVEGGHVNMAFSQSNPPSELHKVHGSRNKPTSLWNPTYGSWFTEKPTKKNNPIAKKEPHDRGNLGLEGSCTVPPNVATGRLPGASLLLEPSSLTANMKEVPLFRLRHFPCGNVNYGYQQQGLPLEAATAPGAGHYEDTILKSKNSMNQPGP
Chain of Tyrosine-protein kinase receptor UFO (Homo sapiens) (P30530 whole entry): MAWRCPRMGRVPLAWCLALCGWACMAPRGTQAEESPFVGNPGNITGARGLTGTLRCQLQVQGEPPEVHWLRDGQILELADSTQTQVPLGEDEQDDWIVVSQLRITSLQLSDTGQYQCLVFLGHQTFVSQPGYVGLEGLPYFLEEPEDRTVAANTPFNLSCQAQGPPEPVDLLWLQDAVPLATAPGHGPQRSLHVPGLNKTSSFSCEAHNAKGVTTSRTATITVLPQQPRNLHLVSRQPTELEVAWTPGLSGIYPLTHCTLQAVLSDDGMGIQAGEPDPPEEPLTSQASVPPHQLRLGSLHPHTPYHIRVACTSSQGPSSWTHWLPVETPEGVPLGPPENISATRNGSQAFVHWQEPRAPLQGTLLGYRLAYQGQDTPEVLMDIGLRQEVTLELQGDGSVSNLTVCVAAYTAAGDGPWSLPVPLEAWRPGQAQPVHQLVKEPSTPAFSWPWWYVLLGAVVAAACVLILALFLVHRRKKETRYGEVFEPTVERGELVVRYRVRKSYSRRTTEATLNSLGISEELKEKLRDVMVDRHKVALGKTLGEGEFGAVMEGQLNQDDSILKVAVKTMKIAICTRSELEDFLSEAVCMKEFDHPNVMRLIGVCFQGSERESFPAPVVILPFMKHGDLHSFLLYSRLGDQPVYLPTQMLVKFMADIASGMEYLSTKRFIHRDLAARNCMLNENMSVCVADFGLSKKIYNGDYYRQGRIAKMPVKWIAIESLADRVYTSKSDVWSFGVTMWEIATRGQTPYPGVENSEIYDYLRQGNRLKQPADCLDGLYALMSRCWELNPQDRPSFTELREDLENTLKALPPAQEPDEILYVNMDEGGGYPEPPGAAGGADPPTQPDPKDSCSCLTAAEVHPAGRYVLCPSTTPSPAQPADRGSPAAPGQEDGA

On to `Cc1cccc2c1NC(=O)/C2=N\Nc1ccc(S(N)(=O)=O)cc1`, for which the inhibition (in general, the change of the read-out against control, counted positive when it falls) in [1] was determined as 0.76%; in [2] it was 4.21%; in [3], 11.3%; in experiment [4], 5.35%; in [5], 11.4%; in experiment [6] it was 2.99%. The inhibition is 4.7% in experiment [7], 3.22% in experiment [8], 10.1% in experiment [9] and -3.51% in [10].
`COc1ccc(CNC(=O)c2ccc(-c3cc(-c4nnc(C)o4)ccc3C)cc2)cc1`: the inhibition in experiment [1] worked out at 6.32%; in experiment [2] it was 3.15%; in experiment [3] it was 5.25%; in experiment [4], 4.76%; in experiment [5], 6.46%; in [6], 0.25%. Moreover, the inhibition in experiment [7] was -0.53%; in experiment [8] it was 4.31%; in experiment [9], 4.39%; in [10] it was 4.83%.
For `Fc1cccc(COc2ccc(Nc3ncnc4sc(-c5ccco5)cc34)cc2Cl)c1`, the inhibition in experiment [1] was 2.74%; in experiment [2] it was 3.33%; in experiment [3], 3.8%; in experiment [4], 4.81%; in [5], 8.56%; in [6], 3.35%. For the same compound, the inhibition in experiment [7] is 4.37%; in experiment [8] it was 4.36%; in [9] it was 7.39%; in experiment [10], -6.97%.
Turning to `NS(=O)(=O)c1ccc(N/N=C2\C(=O)Nc3ccc4ncccc4c32)cc1`, the inhibition came to 47.1% in experiment [1]; 11.6% in experiment [2]; 49.8% in experiment [3]; 9.91% in experiment [4]; 50.2% in experiment [5]; 3.06% in experiment [6]. Also, the inhibition in [7] amounted to 16.1%; in [8], 4.85%; in [9], 33.7%; in experiment [10] it was 0.46%.
Consider `CC1=C(C(=O)Nc2cc(Cl)c3[nH]ncc3c2)C(c2ccc(C(F)(F)F)cc2)CC(=O)N1` (stereo not given), for which the inhibition in [1] worked out at 3.3%; in experiment [2], 3.38%; in experiment [3], 4.41%; in [4], 2.62%; in [5] it was 1.72%; in experiment [6] it was 2.22%. Moreover, the inhibition is 2.26% in experiment [7], 3.63% in experiment [8], 3.51% in experiment [9] and -4.79% in experiment [10].
Take `COC(=O)Nc1nc2ccc(S(=O)(=O)c3ccc(NC(=O)Nc4cc(C(F)(F)F)ccc4F)cc3)cc2[nH]1`: the inhibition in experiment [1] amounted to 1.15%; in experiment [2], 0.34%; in [3], 1.69%; in [4], 3.92%; in experiment [5], 9.87%; in experiment [6], 2.66%. For the same compound, the inhibition was 3.54% in [7], 5.17% in experiment [8], 6.34% in experiment [9] and -5.56% in [10].
For the compound `CCn1c(-c2nonc2N)nc2c(C#CC(C)(C)O)ncc(OC3CCNCC3)c21`, the inhibition in [1] is 1.99%; in experiment [2], -0.54%; in experiment [3] it was 0.66%; in experiment [4], 4.72%; in experiment [5], 3.17%; in experiment [6], 1.83%. Further, the inhibition was 4.92% in experiment [7], 2.02% in experiment [8], 3.67% in experiment [9] and -1.51% in [10].
On to `CCOc1ccc2c(-c3ccnc(Nc4cccc(C(F)(F)F)c4)n3)cnn2n1`, for which the inhibition in experiment [1] turned out to be 2.2%; in experiment [2], 2.21%; in experiment [3], 3.23%; in [4], 3.73%; in [5], 7.89%; in experiment [6] it was 2.18%. Also, the inhibition in experiment [7] is 3.1%; in experiment [8], 2.04%; in experiment [9], 8.28%; in experiment [10], -3.01%.
Regarding `Nc1nc(-c2cccc(Cl)c2)c(-c2ccc3ncccc3n2)s1`, the inhibition in [1] was 7.84%; in experiment [2], 5.66%; in [3] it was 15.3%; in experiment [4], 3.63%; in experiment [5] it was 15.7%; in experiment [6], 5.48%. Further, the inhibition in [7] is 7.43%; in experiment [8] it was 3.3%; in experiment [9], 7.05%; in [10] it was -6.08%.
On to `[O-][S+]1CCN(Cc2ccc(-c3ccc4ncnc(Nc5ccc(OCc6cccc(F)c6)c(Cl)c5)c4c3)o2)CC1`, for which the inhibition in [1] was 3.02%; in experiment [2], 4.31%; in experiment [3], 4.49%; in experiment [4], 2.52%; in experiment [5] it was 5.75%; in [6] it was 3.34%. The inhibition is 7.82% in experiment [7], 1.01% in experiment [8], 7.14% in experiment [9] and -4.66% in experiment [10].
Consider `CS(=O)(=O)CCNCc1coc(-c2ccc3ncnc(Nc4ccc(OCc5ccccc5)cc4)c3c2)c1`, for which the inhibition is 4.02% in [1]; 3.03% in [2]; 2.89% in experiment [3]; 4.85% in experiment [4]; 7.39% in [5]; 2.87% in [6]. In addition, the inhibition in [7] was 9.68%; in experiment [8], 3.06%; in experiment [9] it was 4.08%; in experiment [10], -2.71%.
In the case of `COc1ccc(-c2oc3ncnc(N)c3c2-c2ccc(NC(=O)Nc3cc(C(F)(F)F)ccc3F)cc2)cc1`, the inhibition in experiment [1] was found to be 64.3%; in experiment [2], 9.77%; in experiment [3] it was 54.4%; in experiment [4], 7.54%; in [5] it was 52.3%; in experiment [6] it was 2.32%. The inhibition turned out to be 8.5% in [7], 13.6% in [8], 68.1% in [9] and 21.3% in experiment [10].
Turning to `CN1CCC(n2cnc(-c3ccc(F)cc3)c2-c2ccnc(N)n2)CC1`, the inhibition in experiment [1] stood at 5.74%; in experiment [2], 1.88%; in [3] it was 8.15%; in [4], 2.31%; in experiment [5], 8.97%; in experiment [6], 1.26%. Further, the inhibition in experiment [7] is 4.21%; in [8], 2.89%; in experiment [9], 7.64%; in experiment [10] it was -3.77%.
As for `CCn1c(-c2nonc2N)nc2ccccc21`, the inhibition in experiment [1] was 1.53%; in experiment [2], 3.97%; in experiment [3] it was 4.13%; in experiment [4] it was 4.4%; in [5], 6.01%; in experiment [6] it was 1.5%. The inhibition in [7] was 8.1%; in [8], 4.04%; in experiment [9] it was 3%; in [10] it was -0.67%.
As for `NS(=O)(=O)c1ccc(Nc2ncc(-c3ccccc3)o2)cc1`, the inhibition in experiment [1] is 17.9%; in experiment [2], 5.61%; in [3], 26.6%; in experiment [4], 5.37%; in experiment [5] it was 37.9%; in experiment [6], 1.53%. Besides, the inhibition is 6.29% in experiment [7], 4.93% in [8], 42% in experiment [9] and -5.59% in experiment [10].
As to `c1ccc(COc2ccc(Nc3ncnc4ccc(-c5ccco5)cc34)cc2)cc1`, the inhibition is 1.49% in experiment [1]; 0.09% in experiment [2]; 0.37% in experiment [3]; 2.97% in experiment [4]; 1% in experiment [5]; 1.38% in [6]. Also, the inhibition came to 2.45% in experiment [7], 2.41% in experiment [8], 4.34% in experiment [9] and 0.76% in [10].
